# Records with an inconclusive call do not appear. Entries that show only a call come without a potency. Active and inactive are the calls of the source. Calls come from the whole dose curve; as a rule, active = well fitted inhibition curve with a large enough effect; inconclusive = small, poorly fitted or top-dose-only effect; inactive = flat fitted curve, though single readings scatter.
# Experiments:
# Experiment in all cases: qHTS profiling for inhibitors of Plasmodium falciparum proliferation (AID 504749); note: nearly all actives have a fitted effect of over 60% in size
# Settings in all cases: P. falciparum in erythrocytes, SYBR Green DNA, 72 h; series mostly up to 28.7 µM
# CP291 = test system: CP291
# Method in brief: (§1)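 In a 72 h erythrocytic culture (37 C, humidified, 5% CO2) at 2.5% hematocrit and 0.3% starting parasitemia, compounds were tested; SYBR Green I in detergent lysis buffer stained parasite DNA overnight.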
# CP297 = test system: CP297
# Method in brief: as §1
# CP305 = test system: CP305
# Method in brief: as §1
# CP315 = test system: CP315
# Method in brief: as §1
# CP325 = test system: CP325
# Method in brief: as §1
# CP329 = test system: CP329
# Method in brief: as §1
# CP335 = test system: CP335
# Method in brief: as §1
# DFO2036 = test system: DFO2036
# Method in brief: as §1
# DIV14 = test system: DIV14
# Method in brief: as §1
# DIV17 = test system: DIV17
# Method in brief: as §1
# DIV30 = test system: DIV30
# Method in brief: as §1
# Dd2 = test system: Dd2
# Method in brief: as §1
# ECU = test system: ECU
# Method in brief: as §1
# FAB9 = test system: FAB9
# Method in brief: as §1
# GB4 = test system: GB4
# Method in brief: as §1
# HB3 = test system: HB3
# Method in brief: as §1
# ICS = test system: ICS
# Method in brief: as §1
# JCK = test system: JCK
# Method in brief: as §1
# N140 = test system: N140
# Method in brief: as §1
# P93_24 = test system: P93_24
# Method in brief: as §1
# Potency is the fitted concentration of half-maximal effect.
SMILES,Potency (CP291),Potency (CP297),Potency (CP305),Potency (CP315),Potency (CP325),Potency (CP329),Potency (CP335),Potency (DFO2036),Potency (DIV14),Potency (DIV17),Potency (DIV30),Potency (Dd2),Potency (ECU),Potency (FAB9),Potency (GB4),Potency (HB3),Potency (ICS),Potency (JCK),Potency (N140),Potency (P93_24)
CN=C(NC#N)NCCSCc1nc[nH]c1C,inactive,inactive,inactive,inactive,inactive,inactive,inactive,inactive,inactive,inactive,inactive,inactive,inactive,inactive,inactive,inactive,inactive,inactive,inactive,inactive
Cc1scc2c1N(C(=O)CN1CCN(C)CC1)c1ccccc1NC2=O,inactive,inactive,inactive,inactive,inactive,inactive,inactive,inactive,inactive,inactive,inactive,inactive,inactive,inactive,inactive,inactive,inactive,inactive,inactive,inactive
COCC(=O)O[C@]1(CCN(C)CCCc2nc3ccccc3[nH]2)CCc2cc(F)ccc2[C@@H]1C(C)C,4.78 µM (active),0.849 µM (active),6.01 µM (active),6.75 µM (active),6.75 µM (active),4.78 µM (active),1.9 µM (active),1.26 µM (active),0.953 µM (active),0.601 µM (active),3.38 µM (active),0.224 µM (active),4.47 µM (active),10 µM (active),0.151 µM (active),7.94 µM (active),1.78 µM (active),7.94 µM (active),0.562 µM (active),1.58 µM (active)
COc1ccc([C@@H]2Sc3ccccc3N(CCN(C)C)C(=O)[C@@H]2OC(C)=O)cc1,inactive,inactive,inactive,inactive,inactive,inactive,inactive,inactive,inactive,inactive,inactive,inactive,inactive,inactive,inactive,inactive,inactive,10 µM (active),inactive,inactive
NCCCNCCSP(=O)(O)O,inactive,inactive,inactive,inactive,inactive,inactive,inactive,inactive,inactive,inactive,inactive,inactive,inactive,inactive,inactive,inactive,inactive,inactive,inactive,inactive
NC(=O)N1c2ccccc2C=Cc2ccccc21,inactive,inactive,inactive,inactive,inactive,inactive,inactive,inactive,inactive,inactive,inactive,inactive,inactive,inactive,inactive,inactive,inactive,inactive,inactive,inactive
Nc1ncn([C@@H]2O[C@H](CO)[C@@H](O)[C@H]2O)c(=O)n1,inactive,inactive,inactive,inactive,inactive,inactive,inactive,inactive,inactive,inactive,inactive,inactive,inactive,inactive,inactive,inactive,inactive,inactive,inactive,inactive
CCn1ccnc1CC1COc2ccccc2O1 (stereo unspecified),inactive,inactive,inactive,inactive,inactive,inactive,inactive,inactive,inactive,inactive,inactive,inactive,inactive,inactive,inactive,inactive,inactive,inactive,inactive,inactive
CCN(CC)CCNC(=O)c1ccc(NC(C)=O)cc1,inactive,inactive,inactive,inactive,inactive,inactive,inactive,inactive,inactive,inactive,inactive,inactive,inactive,inactive,inactive,inactive,inactive,inactive,inactive,inactive
Cc1nc2c([nH]1)c(=O)n(C)c(=O)n2Cc1ccco1,inactive,inactive,inactive,inactive,inactive,inactive,inactive,inactive,inactive,inactive,inactive,inactive,inactive,inactive,inactive,inactive,inactive,inactive,inactive,inactive
CCCCNC(=O)NS(=O)(=O)c1ccc(C)cc1,inactive,inactive,inactive,inactive,inactive,inactive,inactive,inactive,inactive,inactive,inactive,inactive,inactive,inactive,inactive,inactive,inactive,inactive,inactive,inactive
NC(=O)c1cn(Cc2c(F)cccc2F)nn1,inactive,inactive,inactive,inactive,inactive,inactive,inactive,inactive,inactive,inactive,inactive,inactive,inactive,inactive,inactive,inactive,inactive,inactive,inactive,inactive
NS(=O)(=O)c1cc2c(cc1Cl)NC(C1CC3C=CC1C3)NS2(=O)=O (stereo unspecified),inactive,inactive,inactive,inactive,inactive,inactive,inactive,inactive,inactive,inactive,inactive,inactive,inactive,inactive,inactive,inactive,inactive,inactive,inactive,inactive
CC(=O)Oc1cc(C(C)C)c(OCCN(C)C)cc1C,inactive,inactive,inactive,inactive,inactive,inactive,–,inactive,inactive,inactive,inactive,inactive,inactive,inactive,inactive,inactive,inactive,inactive,inactive,inactive
CN1C[C@H](C(=O)N[C@]2(C)O[C@@]3(O)[C@@H]4CCCN4C(=O)[C@H](Cc4ccccc4)N3C2=O)C[C@@H]2c3cccc4[nH]cc(c34)C[C@H]21,16.9 µM (active),4.26 µM (active),–,–,12 µM (active),–,8.49 µM (active),–,0.675 µM (active),0.426 µM (active),0.757 µM (active),–,–,–,6.01 µM (active),–,–,–,–,–
CC1=NS(=O)(=O)c2cc(Cl)ccc2N1,inactive,inactive,inactive,inactive,inactive,inactive,inactive,inactive,inactive,inactive,inactive,–,inactive,inactive,inactive,–,inactive,–,inactive,–
CN1CCN(C2=Nc3ccccc3Oc3ccc(Cl)cc32)CC1,inactive,inactive,inactive,inactive,inactive,inactive,inactive,inactive,inactive,inactive,inactive,inactive,inactive,inactive,–,inactive,–,inactive,inactive,inactive
Cc1cc(C)c(/C=C2\C(=O)Nc3ccccc32)[nH]1,inactive,inactive,inactive,inactive,inactive,inactive,inactive,inactive,inactive,inactive,inactive,inactive,inactive,inactive,inactive,inactive,–,inactive,inactive,inactive
CN(C)CCCN1c2ccccc2Sc2ccc(C(F)(F)F)cc21,inactive,inactive,inactive,inactive,inactive,inactive,–,–,6.75 µM (active),5.36 µM (active),–,–,12.6 µM (active),inactive,–,inactive,10 µM (active),–,–,–
CN(C)CCOC(=O)COc1ccc(Cl)cc1,inactive,inactive,inactive,inactive,–,inactive,inactive,inactive,–,–,inactive,inactive,inactive,inactive,inactive,inactive,inactive,inactive,inactive,inactive
CCCOc1ccccc1-c1nc2n[nH]nc2c(=O)[nH]1,inactive,inactive,inactive,inactive,inactive,inactive,–,inactive,inactive,inactive,inactive,inactive,inactive,inactive,inactive,inactive,–,inactive,inactive,inactive
COC(=O)C1=C(C)NC(C)=C(C(=O)OC(C)(C)CN(C)CCC(c2ccccc2)c2ccccc2)C1c1cccc([N+](=O)[O-])c1 (stereo unspecified),3.79 µM (active),3.79 µM (active),5.36 µM (active),4.26 µM (active),6.01 µM (active),3.79 µM (active),1.51 µM (active),3.55 µM (active),3.79 µM (active),3.38 µM (active),4.78 µM (active),2.24 µM (active),3.16 µM (active),–,2.13 µM (active),3.16 µM (active),2 µM (active),–,2.51 µM (active),2.51 µM (active)
CCCCCN(CCCCC)C(=O)C(CCC(=O)O)NC(=O)c1ccc(Cl)c(Cl)c1 (stereo unspecified),inactive,inactive,inactive,inactive,inactive,inactive,inactive,inactive,inactive,inactive,inactive,inactive,inactive,inactive,inactive,inactive,inactive,inactive,inactive,inactive
Nc1c2c(nc3ccccc13)CCCC2O (stereo unspecified),inactive,inactive,inactive,inactive,inactive,inactive,inactive,inactive,inactive,–,inactive,inactive,inactive,inactive,inactive,inactive,inactive,inactive,inactive,inactive
OCCN1CCN(CC/C=C2/c3ccccc3Sc3ccc(C(F)(F)F)cc32)CC1,9.53 µM (active),6.75 µM (active),7.57 µM (active),–,6.01 µM (active),6.75 µM (active),4.26 µM (active),–,–,6.75 µM (active),8.49 µM (active),7.94 µM (active),12.6 µM (active),–,6.75 µM (active),6.31 µM (active),6.31 µM (active),–,11.2 µM (active),10 µM (active)
CCO/C([O-])=N/c1c[n+](N2CCOCC2)no1,inactive,inactive,inactive,inactive,–,inactive,inactive,inactive,inactive,inactive,inactive,inactive,inactive,inactive,inactive,inactive,inactive,inactive,inactive,inactive
CCCN(CCC)CCc1cccc2c1CC(=O)N2,inactive,inactive,inactive,inactive,inactive,inactive,–,inactive,inactive,inactive,inactive,inactive,inactive,inactive,inactive,inactive,inactive,inactive,inactive,inactive
CCN(CC)CCCN(c1ccccc1)C1Cc2ccccc2C1,7.57 µM (active),13.5 µM (active),6.75 µM (active),–,8.49 µM (active),12 µM (active),4.78 µM (active),5.01 µM (active),2.13 µM (active),4.26 µM (active),8.49 µM (active),3.98 µM (active),3.98 µM (active),5.62 µM (active),6.01 µM (active),11.2 µM (active),3.55 µM (active),11.2 µM (active),5.01 µM (active),4.47 µM (active)

# From PubChem BioAssay (NCATS)
